# Results filed as inconclusive are left out. Values without a mark were called inactive. Activity calls are given as the source filed them. Calls come from the whole dose curve; as a rule, active = well fitted activation curve with a large enough effect in the signal ratio in the repeat runs (not every such curve was filed as active); inconclusive = weak or mixed curves; inactive = flat fitted curve, though single readings scatter; the % refers to the signal ratio.
# Assay: qHTS assay to identify small molecule agonists of H2AX (AID 1224845)
# Settings: CHO-K1 phospho-H2AX Ser139 HTRF, 3 h; series mostly up to 154 µM; activation (H2AX phosphorylation): at the top concentration
# Text: National Center for Advancing Translational Sciences [NCATS]
# NIH Chemical Genomics Center [NCGC]
# U.S. Environmental Protection Agency [EPA]
# National Institutes of Environmental Health Sciences [NIEHS]
# National Toxicology Program [NTP]
# U.S. Food and Drug Administration [FDA]
# HTRF phospho-H2AX (Ser139) assay (Cisbio Bioassays, US) enables the quantitative detection of the histone variant H2AX when phosphorylated on serine 139. When double-stranded DNA breaks, either by ionizing radiation or endogenous physiological processes, H2AX becomes phosphorylated at Ser139. This phospho-Ser139 serves as a sensitive biomarker for the detection of such breaks, localizing the site of DNA repair. So, HTRF phospho-H2AX Ser139 is a pertinent assay to study genome stability, the cell cycle, DNA repair, and it serves as a biomarker for cancer, and to understand aging. Wild type CHO-K1 cells were used to identify the inducers of Phospho-H2AX Ser 139 from the Tox21 10K compound collections.
# Tox21 Assay Protocol Summary:
# The CHO-K1 cells suspended in culture medium containing 10% FBS were dispensed at 1000 cells/ 3 ul/well in 1536-well white wall/solid bottom plates (Greiner Bio-One North America, NC) using a Multidrop Combi (Thermo Fisher Scientific Inc., Waltham, MA). After the assay plates were incubated at 37C overnight, 23 nl of compounds at 15 concentrations (from 5-48 columns) or positive control (from 1 to 4 columns) were transferred to the assay plates using a Pintool station (Wako, San Diego, CA) into each well resulting in a final DMSO concentration of 0.76%. After 3hr incubation at 37C, 1 uL/well Supplemented Lysis buffer (diluted 100 fold blocking reagent in lysis buffer) (HTRF Phospho-H2A.X (S139) Assay kit from Cisbio US Inc., Bedford, MA) was added using a Flying Reagent Dispenser (FRD) (Aurora Discovery, CA). After 10sec spin at 1000 rpm in a plate centrifuge, the assay plates were incubated at room temperature for 30 min. Then followed by the addition of 1 uL/well detection buffer (containing a mixture of two antibodies, one labeled with cryptate, Anti pH2AX (S139)-K and another labeled with d2, Anti H2AX-d2) using FRD. After incubation at room temperature for 24 hr, the time resolved fluorescence at excitation 320 nm and emissions at 665 nm and 620 nm was measured using an Envision plate reader (PerkinElmer, Waltham, MA).
# % is set by controls: 0 for no effect and ±100 for the full control effect; potency is the fitted concentration of half-maximal effect.
Structure (SMILES),activation (H2AX phosphorylation),Potency
CC1(C)[C@@H](OC(=O)CCC(=O)O)CC[C@]2(C)[C@H]3C(=O)C=C4[C@@H]5C[C@@](C)(C(=O)O)CC[C@]5(C)CC[C@@]4(C)[C@]3(C)CC[C@@H]12,0.988% [at 70.9 µM],
OCCOCC#CCOCCO,-0.721%,
CCCCCCCCCI,-0.486%,
c1ccc(C[n+]2cccc3ccccc32)cc1,-3.78%,
Cc1[nH]cnc1CN1CCc2c(c3ccccc3n2C)C1=O,1.38% [at 70.9 µM],
CN1C(=O)N(c2ccccc2Br)Cc2cnc(Nc3ccc4c(c3)OCC(CO)O4)nc21 (stereo not given),10.5%,
COc1ccc(OC(=O)N(CC(=O)O)Cc2ccc(OCCc3nc(-c4ccccc4)oc3C)cc2)cc1,-6.67% [at 70.9 µM],
CC(C)=CCC/C(C)=C/CC/C(C)=C/C(=O)OCC(=O)[C@@]1(O)CC[C@H]2[C@@H]3CCC4=CC(=O)C=C[C@]4(C)[C@H]3[C@@H](O)C[C@@]21C,-2.59% [at 70.9 µM],
CC(C)(c1ccccc1)c1ccccc1,2.07%,
OC(CCN1CCCC1)(c1ccccc1)C1CCCCC1 (stereo not given),-4.04% [at 70.9 µM],
C[C@@]12CCC[C@H]1[C@@H]1CC[C@H]3C[C@@H](O)CC[C@]3(C)[C@H]1CC2,-4.58% [at 70.9 µM],
CCOC(=O)[C@H](CCc1ccccc1)N[C@@H](C)C(=O)N(CC(=O)O)C1Cc2ccccc2C1,-5.07% [at 70.9 µM],
CC=C(Cl)Cl,-0.517%,
CC(CN(C)C)C(C)(O)Cc1ccc(Cl)cc1 (stereo not given),0.459% [at 70.9 µM],
Cc1ccccc1N=C(N)Nc1ccccc1C,-0.835%,
C(=C\c1ccccc1)/c1ccccc1,-0.684%,
C[C@@H](CN(C)C)CN1c2ccccc2Sc2ccccc21,6.92% [at 70.9 µM],
C=CC(C)(CCC=C(C)C)OC(=O)CC(C)C (stereo not given),-1.75%,
CC1(C)[C@H](C(=O)O)N2C(=O)C[C@H]2S1(=O)=O,-2.08% [at 70.9 µM],
NCCNCCO,0.828%,

Structure (SMILES),activation (H2AX phosphorylation),Potency
CC(C)Nc1cccnc1N1CCN(C(=O)c2cc3cc(NS(C)(=O)=O)ccc3[nH]2)CC1,6.17% [at 70.9 µM],
C[C@@H](O)[C@H]1C(=O)N2C(C(=O)O)=C([C@H]3CCCO3)S[C@H]12,-4.59% [at 70.9 µM],
Cc1ccc(C(C)(C)O)cc1,-0.0235%,
C=Cc1ccc(S(=O)(=O)O)cc1,-2.29%,
O=c1[nH]c2ccc(Cl)cc2o1,0.258%,
O=C=Nc1cccc(C(F)(F)F)c1,-0.406%,
O=C1c2ccccc2C(=O)N1CCc1noc(-c2ccc(CN3CCCCCC3)s2)n1,-1.52%,
Cc1ccc2c(Br)cc(Br)c(O)c2n1,,39.1 µM (active)
O=C(Cn1ccnc1[N+](=O)[O-])NCCO,-1.36% [at 70.9 µM],
COC(=O)CCS,0.0278%,
Nc1ncnc2c1ncn2[C@H]1CC[C@@H](CO)O1,4.64%,
CCCCCCCCCCCCCCN(CCO)CCO,8.47%,
O=C1NCCN1CCO,0.158%,
CCOC(=O)C1=C(C)NC(C)=C(C(=O)OC)C1c1cccc(Cl)c1Cl (stereo not given),-4.11% [at 70.9 µM],
C=C(C)C(=O)OCCCCCCCCCCCCC,1.46%,
CC(C)c1nc(CN(C)C(=O)N[C@H](C(=O)N[C@@H](Cc2ccccc2)C[C@H](O)[C@H](Cc2ccccc2)NC(=O)OCc2cncs2)C(C)C)cs1,0.716% [at 70.9 µM],
CCC(C)COC(C)=O (stereo not given),-1.53%,
CC(CCC(=O)O)C(=O)O (stereo not given),-1.37%,
CO/N=C(/C(=O)N[C@@H]1C(=O)N2C(C(=O)O)=C(COC(N)=O)CS[C@H]12)c1ccco1,-0.115%,
C=C(C)C(=O)OCCOCCOC(=O)C(=C)C,-1.81%,
